PubChem BioAssay (NCATS)
Results filed as inconclusive are left out. Entries that show only a call come without a potency. A number with no mark means an inactive call. Active and inactive are the calls of the source. Calls follow the shape of the dose curve; as a rule, active = well fitted curve in the direction sought with a large enough effect; inconclusive = small, poorly fitted or top-dose-only effect, or another doubt; inactive = no such curve, though single readings can be large; an effect the other way counts as inactive or inconclusive.

Assays:
[1] = molecular target: Rap guanine nucleotide exchange factor 3 (Homo sapiens) (UniProt O95398); assay: Confirmatory qHTS for antagonist of cAMP-regulated guanine nucleotide exchange factor 3 (EPAC1) (AID 1645880); settings: EPAC1 Rap1B-BODIPY-GDP exchange, fluorescence; activity, negative = inhibition: at 115 µM (top of the series); also: nearly all actives have a fitted effect of over 55% in size; also: potency is read from the fitted curve at half-maximal effect
Summary of the method: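 Released BODIPY-GDP fluoresces less than Rap1-bound BODIPY-GDP; the signal is followed at 480/540 nm at 5-min intervals over 30 min, after 5 min at room temperature. Reactions contain 100 nM EPAC1, 250 nM RAP1B-BODIPY-GDP and 50 uM GDP; results are normalized to ATA and DMSO.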

[2] = molecular target: Rap guanine nucleotide exchange factor 4 (Homo sapiens) (UniProt Q8WZA2); assay: Confirmatory qHTS for agonist of cAMP-regulated guanine nucleotide exchange factor 4 (EPAC2) (AID 1645884); settings: EPAC2 GEF activity, Rap1B-BODIPY-GDP fluorescence; series mostly up to 154 µM;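 also: nucleotide exchange releases bodipy-GDP from Rap1 and this lowers its fluorescence; nearly all actives have a fitted effect of over 65% in size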; also: potency is read from the fitted curve at half-maximal effect
[3] = molecular target: Rap guanine nucleotide exchange factor 4 (Homo sapiens) (UniProt Q8WZA2); assay: Confirmatory qHTS for antagonist of cAMP-regulated guanine nucleotide exchange factor 4 (EPAC2) (AID 1645885); settings: EPAC2 Rap1B-BODIPY-GDP exchange fluorescence, biochemical; series mostly up to 12.7 µM; also: nearly all actives have a fitted effect of over 25% in size; also: potency is read from the fitted curve at half-maximal effect
[4] = molecular target: Rap guanine nucleotide exchange factor 3 (Homo sapiens) (UniProt O95398); assay: Counterscreen qHTS for antagonist of cAMP-regulated guanine nucleotide exchange factor 3 (EPAC1) (AID 1645888); settings: Rap1B-BODIPY-GDP nucleotide exchange, fluorescence; series mostly up to 154 µM
Summary of the method: (§1)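 Measured: fluorescence of BODIPY-GDP bound to Rap1B, which falls as exchange proceeds. Conditions include 50 uM competing GDP, 5 and 30 min reads, and a later cAMP challenge for antagonist detection.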

[5] = molecular target: Rap guanine nucleotide exchange factor 3 (Homo sapiens) (UniProt O95398); assay: Counterscreen qHTS for agonist of cAMP-regulated guanine nucleotide exchange factor 3 (EPAC1) (AID 1645889); settings: EPAC1 Rap1B-BODIPY-GDP exchange, fluorescence; series mostly up to 154 µM; also: nearly all actives have a fitted effect of over 40% in size; also: potency is read from the fitted curve at half-maximal effect
Summary of the method: as §1

Chain of Rap guanine nucleotide exchange factor 3 (Homo sapiens) (O95398 whole entry, looked up): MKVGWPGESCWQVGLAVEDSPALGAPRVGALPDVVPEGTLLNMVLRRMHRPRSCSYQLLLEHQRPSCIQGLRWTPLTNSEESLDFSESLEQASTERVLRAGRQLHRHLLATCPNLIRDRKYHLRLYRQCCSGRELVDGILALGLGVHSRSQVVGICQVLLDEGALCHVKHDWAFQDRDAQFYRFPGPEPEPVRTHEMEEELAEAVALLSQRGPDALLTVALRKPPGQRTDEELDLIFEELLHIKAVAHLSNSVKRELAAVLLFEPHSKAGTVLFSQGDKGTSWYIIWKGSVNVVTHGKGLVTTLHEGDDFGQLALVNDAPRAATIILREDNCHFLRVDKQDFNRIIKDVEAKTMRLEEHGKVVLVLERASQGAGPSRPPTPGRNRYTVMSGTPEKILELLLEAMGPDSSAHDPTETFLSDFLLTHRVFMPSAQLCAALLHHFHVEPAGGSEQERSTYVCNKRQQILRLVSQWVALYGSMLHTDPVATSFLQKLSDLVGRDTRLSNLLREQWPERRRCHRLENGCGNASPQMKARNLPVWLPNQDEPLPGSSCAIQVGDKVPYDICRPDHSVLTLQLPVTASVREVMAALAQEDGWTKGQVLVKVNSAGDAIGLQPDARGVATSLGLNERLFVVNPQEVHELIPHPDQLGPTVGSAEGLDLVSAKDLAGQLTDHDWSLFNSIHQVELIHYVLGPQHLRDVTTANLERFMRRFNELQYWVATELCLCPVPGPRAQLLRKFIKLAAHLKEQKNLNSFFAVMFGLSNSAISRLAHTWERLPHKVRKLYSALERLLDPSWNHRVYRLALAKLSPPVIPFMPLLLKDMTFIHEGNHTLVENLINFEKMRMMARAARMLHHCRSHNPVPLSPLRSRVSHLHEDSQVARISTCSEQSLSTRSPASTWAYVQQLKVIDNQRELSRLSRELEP
Chain of Rap guanine nucleotide exchange factor 4 (Homo sapiens) (Q8WZA2 whole entry, looked up): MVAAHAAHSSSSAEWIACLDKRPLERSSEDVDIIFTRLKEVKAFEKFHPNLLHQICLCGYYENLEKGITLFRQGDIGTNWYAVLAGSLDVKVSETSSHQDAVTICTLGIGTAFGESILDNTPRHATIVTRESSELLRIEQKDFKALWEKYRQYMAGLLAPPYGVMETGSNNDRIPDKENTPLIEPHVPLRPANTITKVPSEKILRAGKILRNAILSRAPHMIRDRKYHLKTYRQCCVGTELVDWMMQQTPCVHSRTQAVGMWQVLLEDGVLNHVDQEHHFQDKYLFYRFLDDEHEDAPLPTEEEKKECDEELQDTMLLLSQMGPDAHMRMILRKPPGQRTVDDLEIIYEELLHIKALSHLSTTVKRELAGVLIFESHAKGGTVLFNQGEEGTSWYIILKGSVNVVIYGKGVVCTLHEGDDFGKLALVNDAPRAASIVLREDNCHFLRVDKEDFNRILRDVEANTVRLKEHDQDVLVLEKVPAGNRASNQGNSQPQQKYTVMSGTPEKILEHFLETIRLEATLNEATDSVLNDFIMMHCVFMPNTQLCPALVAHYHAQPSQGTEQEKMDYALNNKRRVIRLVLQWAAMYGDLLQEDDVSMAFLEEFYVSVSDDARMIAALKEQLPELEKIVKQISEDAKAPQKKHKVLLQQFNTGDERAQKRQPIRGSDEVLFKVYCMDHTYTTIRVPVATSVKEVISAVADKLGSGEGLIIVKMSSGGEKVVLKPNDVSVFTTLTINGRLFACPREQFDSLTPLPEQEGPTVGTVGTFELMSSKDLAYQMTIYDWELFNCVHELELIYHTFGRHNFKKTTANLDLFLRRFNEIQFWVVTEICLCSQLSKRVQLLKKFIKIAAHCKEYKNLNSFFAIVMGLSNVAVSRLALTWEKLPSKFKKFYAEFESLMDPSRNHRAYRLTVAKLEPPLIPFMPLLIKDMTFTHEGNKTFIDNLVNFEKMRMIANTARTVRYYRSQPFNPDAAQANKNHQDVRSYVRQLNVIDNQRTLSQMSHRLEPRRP

SMILES	Potency [1]	Potency [2]	Potency [3]	Potency [4]	Potency [5]	activation [2]	activity change, negative = inhibition [4]	activation [5]
O=C(N/N=C/c1cccnc1)c1cc(-c2ccccc2OCc2ccccc2)n[nH]1	inactive	89.1 µM (active)	inactive	inactive	25.1 µM (active)			
CCN(CC)C(=O)c1ccc(/C=C/c2c[nH]c3ccccc23)[n+](C)c1	inactive		inactive		15.8 µM (active)	6.96% [at 17.1 µM, percent relative to cAMP agonist control]	70% [at 30.8 µM]	
CC(=O)NC(c1cccc(F)c1)c1nc(-c2ccccc2)cs1 (stereo not given)	inactive		inactive			10% [at 17.1 µM, percent relative to cAMP agonist control]	-20.8% [at 30.8 µM]	45.7% [at 30.8 µM]
COc1cc(C2CC(=O)Oc3cc(C)cc(C)c32)cc(OC)c1OC (stereo not given)	inactive	inactive	1.51 µM (active)	inactive	inactive			
CC1=Nc2ccccc2/C1=C\c1nc(-c2ccccc2)oc1O	inactive		inactive			7.61% [at 17.1 µM, percent relative to cAMP agonist control]	-10.6% [at 30.8 µM]	18.1% [at 30.8 µM]
CCOC(=O)c1sc2nc3c(SCC(=O)O)cc(C(=O)c4cc(F)ccc4O)cn3c(=O)c2c1C	9.53 µM (active)	inactive	inactive	inactive	inactive			
COc1ccccc1CNc1cc(C)nc2nc(-c3ccc(C)cc3)nn12	inactive	inactive	inactive	inactive	inactive			
CCOC(=O)C1=C(C)N=c2s/c(=C/c3ccc(OCC(=O)O)c(OC)c3)c(=O)n2C1c1ccc(Cl)cc1 (stereo not given)	inactive	inactive	inactive	inactive	inactive			
COc1ccc2oc(C)c(C(=O)c3ccccc3)c2c1	inactive		inactive			5.91% [at 17.1 µM, percent relative to cAMP agonist control]	1.7% [at 30.8 µM]	7.36% [at 30.8 µM]
O=C(OCCN1C(=O)c2cccc3c(N4CCOCC4)ccc(c23)C1=O)c1ccccc1Cl	inactive		inactive		11.2 µM (active)	17.6% [at 17.1 µM, percent relative to cAMP agonist control]	1.86% [at 30.8 µM]	
O=C(c1ccco1)N1CCN(c2cc(=O)n(C3CCCCC3)c(=O)[nH]2)CC1	inactive	inactive	inactive	inactive	inactive			
CCCN1C(=O)c2cccc3c(N4CCCCC4)ccc(c23)C1=O	inactive	100 µM (active)	inactive	inactive	39.8 µM (active)			
COc1ccc(C)cc1CN1C(=O)c2ccccc2C1=O	inactive		inactive			-0.218% [at 17.1 µM, percent relative to cAMP agonist control]	-7.92% [at 30.8 µM]	12.1% [at 30.8 µM]
C(=C(c1ccccc1)c1ccccc1)c1ccccn1	inactive	inactive	84.9 µM (active)	inactive	inactive			
COc1ccc(-c2nc(N/N=C(\C)c3ccc(O)cc3)c3ccccc3n2)cc1	inactive		inactive			-0.683% [at 17.1 µM, percent relative to cAMP agonist control]	8.99% [at 30.8 µM]	22.7% [at 30.8 µM]
CN(Cc1cccs1)c1nc(-c2cccnc2)nc2ccccc12	inactive		inactive			12.1% [at 17.1 µM, percent relative to cAMP agonist control]	-10.3% [at 30.8 µM]	51% [at 30.8 µM]
COC(=O)c1c(SC)nc2ccccc2c1OCc1ccc(C)cc1C	inactive	inactive	inactive	inactive	inactive			

SMILES	Potency [1]	Potency [2]	Potency [3]	Potency [4]	Potency [5]	activation [2]	activity change, negative = inhibition [4]	activation [5]
N=C1/C(=C\c2coc3ccc(O)cc3c2=O)C(=O)N=C2SC=CN12	inactive	112 µM (active)	inactive	inactive	44.7 µM (active)			
COc1ccc(O)c(C(=O)c2cc(SCC(=O)O)c3nc4sc5c(c4c(=O)n3c2)CCCC5)c1	23.9 µM (active)	inactive	inactive	inactive	inactive			
COC(=O)c1c(NC(=O)c2ccc(S(=O)(=O)N(C)C3CCCCC3)cc2)sc2c1CCN(C)C2	inactive	inactive	inactive	inactive	89.1 µM (active)			
N=C1/C(=C/c2coc3ccccc3c2=O)C(=O)N=C2SC(c3ccco3)=NN12	inactive	inactive	inactive	inactive	39.8 µM (active)			
CC(C)CCn1c(Oc2ccccc2F)nc2c1c(=O)n(C)c(=O)n2C	inactive	inactive	inactive	inactive	inactive			
O=C(/C=C/c1ccc(N2CCOCC2)cc1)c1ccccc1	inactive	inactive	inactive	inactive	inactive			
CC(C)n1cc(/C=C/c2cc[n+](C)cc2)c2ccccc21	inactive	112 µM (active)	inactive	inactive	56.2 µM (active)			
Cc1ccc2[nH]cc(/C=C/c3cc[n+](C)cc3)c2c1	inactive	112 µM (active)	inactive	inactive	56.2 µM (active)			
O=c1oc2cc(O)ccc2cc1-c1nnc(Nc2ccccc2F)s1	inactive	14.1 µM (active)	3.38 µM (active)	inactive	3.55 µM (active)			
O=c1oc2cc(O)ccc2cc1-c1nc2c(s1)CCc1ccccc1-2	inactive	100 µM (active)	inactive	inactive	inactive			
CN1/C(=C/C=C(C#N)C#N)C(C)(C)c2ccccc21	inactive		inactive			-11.9% [at 17.1 µM, percent relative to cAMP agonist control]	214% [at 30.8 µM]	-347% [at 30.8 µM]
O=C(O)c1cccc(-c2ccc(/C=c3/sc4nc5ccccc5n4c3=O)o2)c1	inactive	inactive	inactive	inactive	inactive			
N#CC1=C(N)OC2=C(CC/C2=C\c2ccccc2)C1c1ccccc1 (stereo not given)	inactive	112 µM (active)	inactive	inactive	inactive			
N#C/C(=C\c1ccc(N2CCOCC2)o1)c1nc2ccccc2[nH]1	inactive	112 µM (active)	inactive	inactive	39.8 µM (active)			
O=C(Cc1nc2ccccc2[nH]c1=O)c1ccccc1	inactive	100 µM (active)	inactive	inactive	inactive			
CN(C)c1ccc(/C=C2\SC(=S)N(Nc3ncc(C(F)(F)F)cc3Cl)C2=O)cc1	inactive	112 µM (active)	16.9 µM (active)	inactive	17.8 µM (active)			
